Measurements from PubChem BioAssay (Tox21).
Records with an inconclusive call do not appear. Activity calls are given as the source filed them. Calls follow the shape of the dose curve; as a rule, active = well fitted curve in the direction sought with a large enough effect in the repeat runs; inconclusive = weak or mixed curves; inactive = no such curve, though single readings can be large; an effect the other way counts as inactive or inconclusive.

Columns and labels:
[1] = qHTS RealTime-Glo MT Cell Viability Assay in HepG2 cells - 40 hour (AID 1224870); also: nearly all actives have a fitted effect of over 50% in size
Summary of the method: (§1)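 HepG2 cells (600/well) mixed with RealTime-Glo MT reagent, settled 5 h at 37 C/5% CO2 before compound addition. Nonlytic NanoLuc luminescence from viable-cell prosubstrate reduction read repeatedly during 40 h treatment at 37 C.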

[2] = A CellTox Green Cytotoxicity Assay to monitor cytotoxicity in HEK293 cells - 40 hour (AID 1224871); also: nearly all actives have a fitted effect of over 45% in size
Summary of the method: (§2)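 HEK293 cells, 600/well, were preincubated 5 hours and then exposed to compounds at 37 C for up to 40 hours. A cell-impermeant cyanine dye staining dead-cell DNA was read by fluorescence at 0, 8, 16, 24, 32 and 40 h time points.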

[3] = qHTS RealTime-Glo MT Cell Viability Assay in HEK293 cells - 16 hour (AID 1224872); also: top concentration of the series differs between compounds; nearly all actives have a fitted effect of over 50% in size
Summary of the method: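 Viability tracked continuously by luminescence as live cells reduce a prosubstrate for NanoLuc; HEK293 cells preincubated 5 h, compound-treated at 37 C, and read at 0, 8, 16, 24, 32 and 40 h.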

[4] = qHTS RealTime-Glo MT Cell Viability Assay in HepG2 cells - 8 hour (AID 1224873); also: nearly all actives have a fitted effect of over 55% in size
Summary of the method: as §1

[5] = A CellTox Green Cytotoxicity Assay to monitor cytotoxicity in HEK293 cells - 24 hour (AID 1224875); also: series mostly up to about 77 µM; nearly all actives have a fitted effect of over 45% in size
Summary of the method: as §2

[6] = A CellTox Green Cytotoxicity Assay to monitor cytotoxicity in HepG2 cells - 16 hour (AID 1224876); also: nearly all actives have a fitted effect of over 45% in size
Summary of the method: (§3)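 HepG2 cells, 600/well, preincubated 5 h with CellTox Green dye, then exposed to Tox21 compounds in DMSO at 37 C for up to 40 h. Dead-cell DNA fluorescence read at the indicated time point.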

[7] = qHTS RealTime-Glo MT Cell Viability Assay in HepG2 cells - 32 hour (AID 1224877); also: nearly all actives have a fitted effect of over 55% in size
Summary of the method: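 Viability was tracked continuously by NanoLuc luminescence from prosubstrate reduced by living HepG2 cells, at successive time points over 40 h of compound exposure. Cells with reagent were preincubated 5 h at 37 °C before compound addition.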

[8] = A CellTox Green Cytotoxicity Assay to monitor cytotoxicity in HepG2 cells - 24 hour (AID 1224878); also: nearly all actives have a fitted effect of over 45% in size
Summary of the method: as §3

[9] = A CellTox Green Cytotoxicity Assay to monitor cytotoxicity in HepG2 cells - 40 hour (AID 1224879); also: nearly all actives have a fitted effect of over 40% in size
Summary of the method: as §3

[10] = qHTS RealTime-Glo MT Cell Viability Assay in HEK293 cells - 40 hour (AID 1224874); settings: RealTime-Glo luminescence; max response: stronger effect = lower value; also: nearly all actives have a fitted effect of over 50% in size
Summary of the method: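 600 cells/well were plated with the nonlytic NanoLuc/prosubstrate reagent, pre-incubated 5 h, then given 23 nL of compound in DMSO. Incubation at 37 C for 40 h, with luminescence from viable-cell-reduced substrate read repeatedly from 0 h.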
% is scaled to controls: 0 for no effect and ±100 for the full control effect.

CCCCc1ccc(N)cc1
inactive: Potency [1] | Potency [2] | Potency [3] | outcome [4] | Potency [5] | Potency [6] | Potency [7] | Potency [8] | Potency [9]

Nc1cc(C(Cl)=C(Cl)Cl)c(S(N)(=O)=O)cc1S(N)(=O)=O
inactive: Potency [1] | Potency [2] | Potency [3] | outcome [4] | Potency [5] | Potency [6] | Potency [7] | Potency [8] | Potency [9]

NS(=O)(=O)c1cc(C2(O)NC(=O)c3ccccc32)ccc1Cl (stereo unspecified)
inactive: Potency [1] | Potency [2] | Potency [3] | outcome [4] | Potency [5] | Potency [6] | Potency [7] | Potency [8] | Potency [9]

CC1=CCC2C(C1)C2(C)C (stereo unspecified)
inactive: Potency [1] | Potency [2] | Potency [3] | max response [10] 1.81% | Potency [5] | Potency [6] | Potency [7] | Potency [8] | Potency [9]

NC(=O)CCCCC1CCSS1 (stereo unspecified)
inactive: Potency [1] | Potency [2] | Potency [3] | outcome [4] | Potency [5] | Potency [7] | Potency [8] | Potency [9]

COC(=O)C1=C(C)NC(C)=C(C(=O)OCC(C)=O)C1c1ccccc1[N+](=O)[O-] (stereo unspecified)
inactive: Potency [1] | Potency [2] | Potency [3] | max response [10] -9.05% | Potency [5] | Potency [6] | Potency [7] | Potency [8] | Potency [9]

CCCCCCCCN(C)CCCCCCCC
inactive: Potency [1] | Potency [2] | Potency [3] | max response [10] 4.39% | Potency [5] | Potency [6]

CCCOc1ccccc1-c1nc2n[nH]nc2c(=O)[nH]1
inactive: Potency [1] | Potency [2] | Potency [3] | outcome [4] | Potency [5] | Potency [6] | Potency [7] | Potency [8] | Potency [9]

NC(N)=NS(=O)(=O)c1ccc(N)cc1
inactive: Potency [1] | Potency [2] | Potency [3] | max response [10] -4.08% | Potency [5] | Potency [6] | Potency [7] | Potency [8] | Potency [9]

CC1(C)OC(=O)Nc2ccc(Br)cc21
inactive: Potency [1] | Potency [2] | Potency [3] | max response [10] 0.0036% | Potency [5] | Potency [6] | Potency [7] | Potency [8]

Nc1ncnc2c1ncn2Cc1c(F)cccc1Cl
inactive: Potency [1] | Potency [2] | Potency [3] | outcome [4] | Potency [5] | Potency [6] | Potency [7] | Potency [8] | Potency [9]

CCCCN(CCO)CCO
inactive: Potency [1] | Potency [2] | Potency [3] | outcome [4] | Potency [5] | Potency [6] | Potency [7] | Potency [8] | Potency [9]

Cc1cc(C)cc(OCC2CNC(=O)O2)c1 (stereo unspecified)
inactive: Potency [1] | Potency [2] | Potency [3] | max response [10] 2.49% | Potency [5] | Potency [6] | Potency [7] | Potency [8] | Potency [9]

C=C(C)[C@@H]1CCC2=CC(=O)C[C@@H](C)[C@]2(C)C1
inactive: Potency [1] | Potency [2] | Potency [3] | max response [10] 3.58% | Potency [5]

CCOC(=O)[C@H](CCc1ccccc1)N[C@@H](C)C(=O)N1CCC[C@H]1C(=O)O
inactive: Potency [1] | Potency [2] | Potency [3] | max response [10] -0.439% | Potency [5] | Potency [6] | Potency [7] | Potency [8]

O=C1C(CCS(=O)c2ccccc2)C(=O)N(c2ccccc2)N1c1ccccc1 (stereo unspecified)
inactive: Potency [1] | Potency [2] | Potency [3] | outcome [4] | Potency [5] | Potency [6] | Potency [7] | Potency [8] | Potency [9]

O=C(O)C(O)[C@H](O)[C@@H](O)[C@H](O)[C@H](O)CO (stereo partly specified)
inactive: Potency [1] | Potency [2] | Potency [3] | outcome [4] | Potency [5] | Potency [6] | Potency [7] | Potency [8] | Potency [9]

CC/C=C\C#N
inactive: Potency [1] | Potency [2] | Potency [3] | max response [10] 20.1% | Potency [5] | Potency [6] | Potency [7] | Potency [8] | Potency [9]

CC(=O)N[C@@H](CCC(N)=O)C(=O)O
inactive: Potency [1] | Potency [2] | Potency [3] | outcome [4] | Potency [5] | Potency [6] | Potency [7] | Potency [8] | Potency [9]

CO
inactive: Potency [1] | Potency [2] | Potency [3] | outcome [4] | Potency [5] | Potency [6] | Potency [7] | Potency [8] | Potency [9]

CCCCCCOC(=O)c1ccccc1O
inactive: Potency [1] | Potency [2] | Potency [3] | outcome [4] | Potency [5] | Potency [6] | Potency [7] | Potency [8] | Potency [9]

CC1=CC(C)C(C=O)C(C)C1 (stereo unspecified)
inactive: Potency [1] | Potency [2] | Potency [3] | outcome [4] | Potency [5] | Potency [6] | Potency [7] | Potency [8] | Potency [9]

Nc1[nH]c(=O)ncc1F
inactive: Potency [1] | Potency [2] | Potency [3] | outcome [4] | Potency [5] | Potency [6] | Potency [7] | Potency [8] | Potency [9]

O=C(O)CCNC(=O)c1ccc(N=Nc2ccc(O)c(C(=O)O)c2)cc1
inactive: Potency [1] | Potency [2] | Potency [3] | outcome [4] | Potency [5] | Potency [6] | Potency [7] | Potency [8] | Potency [9]

C=CCOc1nc(OCC=C)nc(OCC=C)n1
inactive: Potency [1] | Potency [2] | Potency [3] | outcome [4] | Potency [5] | Potency [6] | Potency [7] | Potency [8] | Potency [9]

CCCCC=O
inactive: Potency [1] | Potency [2] | Potency [3] | outcome [4] | Potency [5] | Potency [6] | Potency [7] | Potency [8] | Potency [9]

CCC(C(=O)NC(N)=O)c1ccccc1 (stereo unspecified)
inactive: Potency [1] | Potency [2] | Potency [3] | max response [10] 5.63% | Potency [5] | Potency [6] | Potency [7] | Potency [8] | Potency [9]

COc1cc(O)cc(O)c1
inactive: Potency [1] | Potency [2] | Potency [3] | outcome [4] | Potency [5] | Potency [6] | Potency [7] | Potency [8] | Potency [9]

CC(=O)O[C@H](CC(=O)[O-])C[N+](C)(C)C
inactive: Potency [1] | Potency [2] | Potency [3] | outcome [4] | Potency [5] | Potency [6] | Potency [7] | Potency [8] | Potency [9]

Oc1ccc2c(c1)OC[C@@H](N1CCC(O)(c3ccc(F)cc3)CC1)[C@H]2O
inactive: Potency [1] | Potency [2] | Potency [3] | outcome [4] | Potency [5] | Potency [6] | Potency [7] | Potency [8] | Potency [9]

CN1[C@@H]2CC[C@H]1CC(NC(=O)n1c(=O)[nH]c3ccccc31)C2 (stereo partly specified)
inactive: Potency [1] | Potency [2] | outcome [4] | max response [10] -2.86% | Potency [5] | Potency [6] | Potency [7] | Potency [8]

CC(=O)c1ccc(C)cc1
inactive: Potency [1] | Potency [2] | Potency [3] | max response [10] -0.83% | Potency [5] | Potency [6] | Potency [8] | Potency [9]

c1ccc(SCCSc2ccccc2)cc1
inactive: Potency [1] | Potency [2] | Potency [3] | Potency [5] | Potency [6] | Potency [7] | Potency [8] | Potency [9]

CO[Si](OC)(OC)OC
inactive: Potency [1] | Potency [2] | Potency [3] | max response [10] 16.8% | Potency [5] | Potency [6] | Potency [7] | Potency [8] | Potency [9]

CC(C)[C@H](N)C(=O)OCCOCn1cnc2c(=O)[nH]c(N)nc21
inactive: Potency [1] | Potency [2] | Potency [3] | max response [10] 9.28% | Potency [5] | Potency [6] | Potency [7] | Potency [8] | Potency [9]

CC(C)CCCC(C)CCCC(C)CCCCC(C)CCCC(C)CCCC(C)C (stereo unspecified)
inactive: Potency [1] | Potency [2] | Potency [3] | max response [10] 3.24% | Potency [5] | Potency [6] | Potency [7] | Potency [8] | Potency [9]

CCCCC1CCCCC(=O)O1 (stereo unspecified)
inactive: Potency [1] | Potency [2] | outcome [4] | max response [10] 13.6% | Potency [5] | Potency [6] | Potency [7] | Potency [8] | Potency [9]

CCCC(C)CO (stereo unspecified)
inactive: Potency [1] | Potency [2] | outcome [4] | max response [10] 8.5% | Potency [5] | Potency [6] | Potency [7] | Potency [8] | Potency [9]

COCc1ccc(COC)cc1
inactive: Potency [1] | Potency [2] | outcome [4] | max response [10] 4.98% | Potency [5] | Potency [6] | Potency [7] | Potency [8] | Potency [9]

Cc1ccccc1Br
inactive: Potency [1] | Potency [2] | Potency [3] | Potency [5] | Potency [6] | Potency [7] | Potency [8] | Potency [9]

COC[C@H](c1ccc(C(F)(F)F)cc1)N1CCN(C2(C)CCN(C(=O)c3c(C)ncnc3C)CC2)C[C@H]1C
inactive: Potency [1] | Potency [2] | Potency [3] | max response [10] -19.9% | Potency [5] | Potency [6] | Potency [7] | Potency [8] | Potency [9]

COC(=O)[C@H]1[C@H]2C[C@@H]3c4[nH]c5cc(OC)ccc5c4CCN3C[C@H]2C[C@@H](OC(=O)COc2ccc(OC)cc2)[C@@H]1OC
inactive: Potency [1] | Potency [2] | Potency [3] | Potency [5] | Potency [6] | Potency [8] | Potency [9]

C=CCSCC1Nc2cc(Cl)c(S(N)(=O)=O)cc2S(=O)(=O)N1 (stereo unspecified)
inactive: Potency [1] | Potency [2] | outcome [4] | max response [10] 10.2% | Potency [5] | Potency [6] | Potency [7] | Potency [8] | Potency [9]

C#CC(O)CCCCC (stereo unspecified)
inactive: Potency [1] | Potency [2] | outcome [4] | max response [10] 8.88% | Potency [5] | Potency [6] | Potency [7] | Potency [8]

CCCCCCCCCCC1CO1 (stereo unspecified)
inactive: Potency [1] | Potency [2] | Potency [3] | max response [10] 6.25% | Potency [5] | Potency [6] | Potency [8] | Potency [9]

CC(=O)OC(C)(C)C
inactive: Potency [1] | Potency [2] | Potency [3] | max response [10] 8.31% | Potency [5] | Potency [6] | Potency [7] | Potency [8] | Potency [9]
